Potency and outcome data for 15 molecules are collected here from PubChem BioAssay (NCATS).

The structures appear in SMILES notation. Records with an inconclusive call do not appear. A number with no mark means an inactive call. Calls of active or inactive are those of the source. The call rests on the fitted dose curve; in most records, active means well fitted curve in the direction sought with a large enough effect; inconclusive means small, poorly fitted or top-dose-only effect, or another doubt; inactive means no such curve, though single readings can be large; an effect the other way counts as inactive or inconclusive.

The test system of assay [1] is Zika virus NS2B-NS3 protease (unlinked complex). As to the kind of experiment: Confirmatory screen GU AMC qHTS for Zika virus inhibitors (AID 1347153).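 Further: enzyme at 25 nM with substrate at 10 µM below its Km of 18.3 µM; potency means the concentration at half of the fitted maximal effect; nearly all actives have a fitted effect of over 70% in size.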 The conditions noted are these: Recombinant NS2B-NS3 protease, AMC substrate fluorescence. The gist of the method: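 Noncovalent NS2B hydrophilic domain/NS3 protease complex (25 nM) in 10 mM Tris-HCl pH 8.0, 0.01% Tween 20 was preincubated 15 min at room temperature with compounds. Then 10 µM AMC substrate (Km 18.3 µM) was added; fluorescence was read over 15 min and fitted to a 4-parameter Hill equation.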
Background: qHTS replaces the single test concentration by a dilution series.

The nature of assay [2]: ZIKV-mCherry secondary qHTS for Zika virus inhibitors (AID 1347158). Further: potency means the concentration at half of the fitted maximal effect. Conditions: Vero cells, ZIKV-mCherry infection imaging, 48-72 h. The gist of the method: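 Percent infection is the share of Hoechst-identified Vero nuclei with mCherry signal above 450 RFU (3 SD over negative controls). Cells were infected with recombinant ZIKV-mCherry at MOI 1 after compound addition and imaged 48–72 h later.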

The nature of assay [3]: Confirmatory screen NINDS Rhodamine qHTS for Zika virus inhibitors (AID 1347161). Further: potency means the concentration at half of the fitted maximal effect; nearly all actives have a fitted effect of over 60% in size. The conditions noted are these: purified enzyme assay, Rhodamine110 substrate fluorescence, 15 min. Put shortly: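 Single-chain NS2B-NS3 protease, 25 nM, pH 8.0; compounds preincubated 15 min. Activity: Rhodamine110 release from 1.5 microM substrate over 15 min, room temperature, data fitted to 4-parameter Hill.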

In assay [4] the test system is Zika virus NS2B-NS3 protease (linked). Put plainly: 384 well plate NINDS AMC confirmatory qHTS for Zika virus inhibitors (AID 1347163). Further: nearly all actives have a fitted effect of over 50% in size. Further: potency means the concentration at half of the fitted maximal effect. Conditions: Recombinant NS2B-NS3 protease, Ac-VKTGKR-AMC fluorescence; series mostly up to 1 mM. Put shortly:
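Fluorescence at 355/460 nm was read after 25 minutes of cleavage of 30 microM Ac-VKTGKR-AMC at room temperature, in the dark. Before substrate addition, compounds (up to 1 mM final) sat ~15 minutes with 5, 30 or 60 nM linked protease. Signals were normalized to no-enzyme and no-inhibitor wells.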

Assay [5] deals with Zika virus NS2B-NS3 protease (linked construct). As to the kind of experiment: 384 well plate NINDS Rhodamine confirmatory qHTS for Zika virus inhibitors (AID 1347164). Further: potency means the concentration at half of the fitted maximal effect; nearly all actives have a fitted effect of over 65% in size. The conditions noted are these: rhodamine-110 peptide substrate fluorescence. The gist of the method:
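Compounds are incubated about 15 minutes with linked protease (5, 30 or 60 nM final). Rhodamine 110-tagged Ac-LKRR substrate (10 microM final) is added and fluorescence measured after 25 minutes.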

Assay [6] in a line: Vero cells viability qHTS for Zika virus inhibitors (AID 1347167). Further: potency means the concentration at half of the fitted maximal effect. The conditions noted are these: cytotoxicity counter-screen (Zika); series mostly up to 45.9 µM. The gist of the method:
(§1)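 Luminescent ATP readout (CellTiter Glo) after 30 min at 37 degrees C gives viability; cells in DMEM + 4% FBS were treated 24 to 48 hours with compound, following overnight attachment.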

The nature of assay [7]: HepG2 cells viability qHTS for Zika virus inhibitors (AID 1347168). The conditions noted are these: Zika counter-screen; series mostly up to 45.9 µM. The gist of the method:
as §1

The nature of assay [8]: Tertiary RLuc qRT-PCR qHTS assay for Zika virus inhibitors (AID 1347169). Further: nearly all actives have a fitted effect of over 55% in size. Further: potency means the concentration at half of the fitted maximal effect. The conditions noted are these: infected Vero cells, reporter luminescence, 48-72 h; series mostly up to 45.9 µM. Put shortly:
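Orthogonal cell-based infection assay using recombinant ZIKV-RLuc (Cambodian) in Vero cells; compound added prior to virus at MOI 1-2. Incubation lasts 48-72 hrs at 37 degrees C before live-cell Renilla substrate is added and luminescence measured.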
(In general: In qPCR the cycle at which signal appears reflects the starting amount.)

The subject of assay [9] is Zika virus NS2B-NS3 protease. As to the kind of experiment: Primary screen GU AMC qHTS for Zika virus inhibitors (AID 1347154). Further: nearly all actives have a fitted effect of over 70% in size. The conditions noted are these: Zika NS2B-NS3 unlinked protease, AMC fluorogenic substrate; series mostly up to 54.1 µM. Put shortly:
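Fluorogenic AMC-substrate cleavage by noncovalent NS2B-NS3 protease complex (25 nM, pH 8.0 Tris buffer with Tween 20) followed for 15 minutes at room temperature (~20% conversion). Percent inhibition from ex340/em450 signal change, fitted by 4-parameter Hill equation.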

In assay [10] the target is Lysine-specific demethylase 5B (Homo sapiens) (UniProt Q9UGL1). Put plainly: Optimization screen for KDM5B Histone Demethylases FDH coupled qHTS against the LOPAC library (AID 1347166). The conditions noted are these: KDM5B demethylation, FDH-coupled NADH fluorescence (FDH is formaldehyde dehydrogenase); series mostly up to 57.5 µM. The gist of the method:
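KDM5BDeltaAP (200nM final) in 50mM HEPES pH 7.5, 0.01% Tween-20 was preincubated with compound for 10 min at room temperature. A substrate mix of 12.5uM H3K4Me3, 25uM a-ketoglutarate, ascorbate, Fe2+, NAD+ and formaldehyde dehydrogenase was then added. NADH fluorescence (340/450 nm) was read initially and after 30 min.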

In assay [11] the test system is Zika virus NS2B-NS3 protease (linked construct). Put plainly: Primary screen NINDS Rhodamine qHTS for Zika virus inhibitors (AID 1347160). Further: nearly all actives have a fitted effect of over 55% in size. The conditions noted are these: purified NS2B-NS3 protease, Rhodamine110 substrate fluorescence; series mostly up to 57.1 µM. The gist of the method: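 Aprotinin served as in-plate control. Conditions: 25 nM linked NS2B-NS3, pH 8.0 Tris buffer, titrated compounds, 15 min preincubation and 15 min reaction with 1.5 microM Rhod110 substrate at room temperature.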

Assay [12] can be described thus: OV-KATE Cancer Cell Toxicity qHTS against the NCATS CANVASS Library (AID 1347345). The conditions noted are these: OV-KATE cells viability, CellTiter-Glo luminescence, 72 h; series mostly up to 76 µM. The gist of the method: (§2)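 Toxicity is measured over 72 h of compound exposure at 37 degrees C under 5% CO2. Each well holds 1000 cells, pre-incubated for 4 hours before dosing across an 11-point range. CellTiter-Glo luminescence gives viability.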

The nature of assay [13]: HPAF-II Cancer Cell Toxicity qHTS against the NCATS CANVASS Library (AID 1347346). Further: nearly all actives have a fitted effect of over 55% in size. Conditions: HPAF-II viability, CellTiter-Glo ATP luminescence, 72 h; series mostly up to 76 µM. The gist of the method: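 Cytotoxicity read-out was CellTiter-Glo luminescence after 72 h at 37 degrees C exposure of HPAF-II cells (1000/well) to compounds in an 11-point titration.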
Assay [14] can be described thus: UWB1.289 Cancer Cell Toxicity qHTS against the NCATS CANVASS Library (AID 1347347). Further: nearly all actives have a fitted effect of over 60% in size. Conditions: UWB1.289 viability, CellTiter-Glo luminescence, 72 h; series mostly up to 76 µM. The gist of the method:
as §2

Assay [15] can be described thus: OV-SAHO Cancer Cell Toxicity qHTS against the NCATS CANVASS Library (AID 1347348). Further: nearly all actives have a fitted effect of over 55% in size. The conditions noted are these: OV-SAHO viability, CellTiter-Glo luminescence, 72 h; series mostly up to 76 µM. The gist of the method:
as §2

Assay [16] in a line: Panc-1005 Cancer Cell Toxicity qHTS against the NCATS CANVASS Library (AID 1347349). Further: nearly all actives have a fitted effect of over 60% in size. The conditions noted are these: Panc-1005 viability, CellTiter-Glo luminescence, 72 h; series mostly up to 76 µM. Put shortly: as §2
Assay [17] is described as follows: U-118MG Cancer Cell Toxicity qHTS against the NCATS CANVASS Library (AID 1347351). The conditions noted are these: U-118MG viability, CellTiter-Glo luminescence, 72 h; series mostly up to 76 µM. The gist of the method: as §2
Assay [18] can be described thus: UWB1.289-WTBRCA1 Cancer Cell Toxicity qHTS against the NCATS CANVASS Library (AID 1347354). Conditions: UWB1.289-WTBRCA1 viability, CellTiter-Glo luminescence, 72 h; at 76 µM (top of the series). The gist of the method: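 Toxicity was measured as CellTiter-Glo luminescence after 72 h exposure to an 11-point compound series. Compound was added to 1000 cells/well 4 h after seeding.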

The nature of assay [19]: Confirmatory screen GU Rhodamine qHTS for Zika virus inhibitors qHTS (AID 1347157). Further: potency means the concentration at half of the fitted maximal effect; nearly all actives have a fitted effect of over 70% in size. The conditions noted are these: purified enzyme assay, Rhodamine110 substrate fluorescence, 15 min. The gist of the method: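 Percent inhibition came from the 15-min rise in Rhodamine110 fluorescence (1.5 microM substrate, ~15% conversion), normalized to no-inhibitor and no-enzyme wells and Hill-fitted. Unlinked protease, 25 nM, pH 8.0 Tris buffer; compounds up to 114 microM, 15-min preincubation.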

The test system of assay [20] is Zika virus NS2B-NS3 protease (unlinked complex). As to the kind of experiment: Primary screen GU Rhodamine qHTS for Zika virus inhibitors: Unlinked NS2B-NS3 protease assay (AID 1347159). Further: nearly all actives have a fitted effect of over 60% in size. Conditions: Recombinant ZIKV NS2B-NS3 protease, Rhodamine110 substrate fluorescence; series mostly up to 107 µM. Put shortly: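 Buffer 10 mM Tris-HCl pH 8.0, 0.01% Tween 20. Unlinked protease 25 nM; compound preincubation 15 min, RT, protected from light. Substrate Rhod110, 1.5 microM; ~15% conversion in 15 min.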

Lysine-specific demethylase 5B (Homo sapiens), sequence (Q9UGL1 whole entry, looked up): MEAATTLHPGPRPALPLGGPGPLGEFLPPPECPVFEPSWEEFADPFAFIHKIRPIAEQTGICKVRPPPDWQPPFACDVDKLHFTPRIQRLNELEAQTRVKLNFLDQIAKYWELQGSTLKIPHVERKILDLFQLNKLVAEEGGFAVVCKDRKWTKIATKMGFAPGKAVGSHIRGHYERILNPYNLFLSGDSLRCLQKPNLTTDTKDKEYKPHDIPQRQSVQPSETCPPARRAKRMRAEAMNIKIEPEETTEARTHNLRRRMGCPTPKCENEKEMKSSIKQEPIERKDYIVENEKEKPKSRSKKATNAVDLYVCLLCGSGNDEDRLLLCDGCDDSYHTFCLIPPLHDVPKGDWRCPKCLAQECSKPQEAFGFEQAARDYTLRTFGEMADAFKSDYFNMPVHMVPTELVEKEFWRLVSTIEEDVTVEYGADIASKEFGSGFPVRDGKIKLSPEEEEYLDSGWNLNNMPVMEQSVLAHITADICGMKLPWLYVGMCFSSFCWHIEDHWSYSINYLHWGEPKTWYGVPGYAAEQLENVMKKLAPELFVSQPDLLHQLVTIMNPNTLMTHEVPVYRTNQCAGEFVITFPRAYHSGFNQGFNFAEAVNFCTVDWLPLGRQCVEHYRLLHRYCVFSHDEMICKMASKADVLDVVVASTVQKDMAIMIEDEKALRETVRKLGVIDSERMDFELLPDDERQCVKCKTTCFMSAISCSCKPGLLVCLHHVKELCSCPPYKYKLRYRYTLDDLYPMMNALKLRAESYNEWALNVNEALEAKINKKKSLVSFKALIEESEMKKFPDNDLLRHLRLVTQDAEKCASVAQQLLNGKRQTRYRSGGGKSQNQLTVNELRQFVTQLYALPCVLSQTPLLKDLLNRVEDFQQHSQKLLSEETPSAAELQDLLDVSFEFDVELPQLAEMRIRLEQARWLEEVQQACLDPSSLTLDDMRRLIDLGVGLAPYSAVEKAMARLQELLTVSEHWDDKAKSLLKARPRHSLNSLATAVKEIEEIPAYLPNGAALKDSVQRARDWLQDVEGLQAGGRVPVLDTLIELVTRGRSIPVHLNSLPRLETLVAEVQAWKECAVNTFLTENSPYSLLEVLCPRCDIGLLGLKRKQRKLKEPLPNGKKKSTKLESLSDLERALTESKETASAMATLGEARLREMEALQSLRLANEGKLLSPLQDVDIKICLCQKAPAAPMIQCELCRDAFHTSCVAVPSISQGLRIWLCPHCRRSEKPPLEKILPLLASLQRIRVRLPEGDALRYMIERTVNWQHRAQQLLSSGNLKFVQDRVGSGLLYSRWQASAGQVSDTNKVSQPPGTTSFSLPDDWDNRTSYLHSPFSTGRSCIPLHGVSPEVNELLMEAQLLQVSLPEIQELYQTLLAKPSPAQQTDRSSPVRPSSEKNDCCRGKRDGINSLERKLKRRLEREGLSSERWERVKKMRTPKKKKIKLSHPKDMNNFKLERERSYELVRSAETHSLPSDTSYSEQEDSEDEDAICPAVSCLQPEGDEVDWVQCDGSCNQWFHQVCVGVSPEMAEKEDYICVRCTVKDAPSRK

Regarding `O=C(Nc1ccc(Br)cc1)c1cc(Br)cc(Br)c1O`, the Potency was 21.5 µM (active) in [1]; 8.91 µM (active) in [2]; 3.12 µM (active) in assay [3]; 44.7 µM (active) in [5]; 23.4 µM (active) in assay [6]; 8.29 µM (active) in [8]. The Potency result in assay [4] is “inactive”. In addition, the molecule was classed as inactive in assay [7].

For `O=c1c(C2CC(c3ccc(-c4ccc(Br)cc4)cc3)Cc3ccccc32)c(O)sc2ccccc12` (stereo unspecified), the Potency is 12.1 µM (active) in assay [1], 2.2 µM (active) in assay [3], 11.2 µM (active) in [4] and 17.8 µM (active) in [5]. Also, in [6], the Potency entry is “inactive”. For the same molecule, the result in assay [7] was inactive.

With `O=P1(N(CCCl)CCCl)NCCCO1` (stereo unspecified), in assay [9], the Potency result was “inactive”. Besides, in assay [10], the outcome was inactive.

With `NCCc1ccc(O)cc1`, the Potency entry in assay [9] was “inactive”. In addition, the molecule was called inactive in assay [11], in assay [10], in [12], in assay [13], in assay [14] and in assay [15]. The call in [16], in assay [17] and in assay [18] was inactive.

As for `NC(=O)c1cc([N+](=O)[O-])cc([N+](=O)[O-])c1`, the Potency entry in assay [9] was “inactive”.

As for `O=C1OC(c2ccc(O)c(S(=O)(=O)O)c2)(c2ccc(O)c(S(=O)(=O)O)c2)c2c(Br)c(Br)c(Br)c(Br)c21`, the Potency was 3.16 µM (active) in [19], 2.51 µM (active) in assay [3] and 112 µM (active) in assay [4].

Regarding `CC(NC(C)(C)C)C(=O)c1cccc(Cl)c1` (stereo unspecified), the Potency entry in assay [9] was “inactive”. Moreover, the outcome in assay [20], in [11] and in assay [10] was inactive.

`O=C(CCCN1CCC2(CC1)C(=O)NCN2c1ccccc1)c1ccc(F)cc1`: the molecule was called inactive in assay [10].

With `CCOP(=S)(OCC)Oc1ccc2c(C)c(Cl)c(=O)oc2c1`, the Potency result in assay [9] is “inactive”.

For `CC(=O)C1CCOC1=O` (stereo unspecified), the Potency result in [9] is “inactive”.

On to `COP(=S)(OC)SCN1C(=O)c2ccccc2C1=O`, for which the Potency entry in [9] was “inactive”.

For `CN1CC[C@]23c4c5ccc(O)c4O[C@H]2[C@@H](O)C=C[C@H]3[C@H]1C5`, in [9], the Potency entry is “inactive”.

Regarding `C=CCC1(C(C)CC)C(=O)NC(=O)NC1=O` (stereo unspecified), the Potency result in assay [9] was “inactive”.

For the molecule `C[C@]12CC[C@@H]3c4ccc(OC(=O)N(CCCl)CCCl)cc4CC[C@H]3[C@@H]1CC[C@@H]2OP(=O)(O)O`, in assay [11], the call was inactive.

On to `CC(=O)OCC1=C(C(=O)O)N2C(=O)[C@@H](N)[C@H]2SC1`, for which the Potency result in assay [9] and in assay [8] was “inactive” each time. Moreover, the Potency in [19] was 22.1 µM (active); in [3] it was 24.8 µM (active). The result in [20] was inactive.
